We go through 64 molecules from PubChem BioAssay AID833 (The Scripps Research Institute Molecular Screening Center, 2007).

The campaign covered roughly 16,000 compounds. About 80 (0.5%) were called active. No stated cut-off is given here; in the data, active means activation above about 15%; inactive means the rest. What follows is part of a selection rich in actives, with near analogues and random picks from the rest.

Chain of Galanin receptor type 2 (Rattus norvegicus) (O08726 whole entry, looked up): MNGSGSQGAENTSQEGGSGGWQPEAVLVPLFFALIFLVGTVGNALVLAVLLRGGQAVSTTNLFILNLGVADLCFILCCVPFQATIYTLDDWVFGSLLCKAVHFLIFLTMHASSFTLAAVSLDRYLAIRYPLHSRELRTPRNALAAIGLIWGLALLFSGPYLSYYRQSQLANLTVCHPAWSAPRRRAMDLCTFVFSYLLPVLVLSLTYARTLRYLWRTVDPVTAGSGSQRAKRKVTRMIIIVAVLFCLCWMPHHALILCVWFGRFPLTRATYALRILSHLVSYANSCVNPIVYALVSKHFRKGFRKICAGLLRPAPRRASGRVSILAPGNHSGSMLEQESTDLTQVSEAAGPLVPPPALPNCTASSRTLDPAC

The experiment has as its target Galanin receptor type 2 (Rattus norvegicus) (UniProt O08726). Nature of the experiment: activates the rat galanin receptor 2 (AID 833). Particulars: cell-based GALR2 agonist screen; at 10 µM; hits give high values.
Turning to `O=C(O)CC1(CC(=O)Nc2ccc(N3CCCCC3)cc2)CCCCC1`, the activation was -3.41% (inactive).
Then `Cc1ccc(S(=O)(=O)NNC(=O)c2ccccc2N)cc1`, with -6.6% (inactive); and `Cc1onc(-c2ccccc2)c1CNS(=O)(=O)c1ccc2c(c1)OCCN2C`, with -3.66% (inactive).
Then `Cc1onc(-c2ccccc2)c1CNS(=O)(=O)c1ccc(-c2ccccn2)s1`, with -9.42% (inactive); and `COc1ccc(C2CC(c3cccs3)=Nc3ccccc3S2)c(Cl)c1OC` (centres undefined), with -10.3% (inactive).
Then `CCOc1ccc(NC(=S)N2CCC(c3ccccc3OC)CC2)cc1`, with -6.67% (inactive); and `CC1=C(C(=O)O)N2C(=O)[C@H](NC(=O)[C@@H](N)c3ccccc3)C2SC1` (some centres undefined), with 22.8% (active); and `CCOC(=O)C(=CNNc1ccc(C(=O)O)cc1[N+](=O)[O-])C(=O)OCC`, with -6.55% (inactive).
Consider `O=C(Cn1nnc(N2CCOCC2)n1)N/N=C/c1ccc(-c2cccc([N+](=O)[O-])c2)o1`, for which the activation is -7.32% (inactive).
For `CO/N=C1\C(=O)N(C)c2ccccc21` the value was -3.65% (inactive); for `N#CC(C#N)=CNc1c(F)cccc1Cl`, -9.67% (inactive).
For `COC(=O)c1sccc1S(=O)(=O)Nc1ccccc1Sc1ncnc2c(C)csc12` the value was -5.48% (inactive); for `Cc1[nH]c2ccccc2c1Sc1ccc(Cl)cc1`, -8.87% (inactive).
Then `CN(C)CCC(O)c1ccc2c(c1)OCCCCO2` (centres undefined), with -8.25% (inactive).
Regarding `O=C(Nn1cnnc1)c1ccc([N+](=O)[O-])cc1`, the activation is -2.79% (inactive).
For `Cc1cc(-c2nc(C(=O)NN3CCCCC3)cs2)no1` the value was -7.49% (inactive).
For the molecule `Cn1cccc1-c1n[nH]c(=S)n1-c1ccc(Cl)cc1Cl`, the activation was -4.04% (inactive).
Then `Fc1cccc(Cl)c1CSc1nccn1-c1cccnc1`, with -3.88% (inactive); and `O=S(=O)(Oc1ccc(C2SCCS2)cc1)c1ccc(Br)cc1`, with -1.98% (inactive).
Then `N#Cc1c(-c2cccs2)cc(-c2cccs2)nc1N`, with 10.7% (inactive).
Then `COC(=O)c1sc(S(C)=O)c(-c2ccon2)c1C` (centres undefined), with -6.07% (inactive); and `N#Cc1ccc(N2CCN(C(=O)c3ccco3)CC2)cc1`, with -9.07% (inactive).
Take `CSC(=CC(=O)c1cccs1)SC`: the activation was -10.2% (inactive).
Then `Cc1nn2c(=O)c3c4c(sc3nc2[nH]c1=O)CCCC4`, with 0.66% (inactive); and `C#CC(C)(CC)OCC(O)CS(=O)(=O)O` (centres undefined), with -5.43% (inactive).
Then `Cc1noc(C)c1C(=O)c1c(C)[nH]n(-c2ccccc2)c1=O`, with -4.7% (inactive); and `COc1cc(C=C(C#N)C#N)cc(OC(C)=O)c1OC(C)=O`, with -8.12% (inactive).
Then `COC(=O)c1sccc1NC(=S)Nc1ccc(C)cc1`, with -4.74% (inactive).
For the molecule `CCc1ccnc(NS(=O)(=O)c2ccc3c(c2)OCCO3)c1`, the activation is -1.48% (inactive).
Then `O=S(=O)(O)Oc1c[nH]c2ccccc12`, with -7.29% (inactive); and `Cc1ccc(N(C)NC(=O)Nc2ccc(Cl)cc2)nn1`, with -6.34% (inactive).
For `CCCCNc1nc(N)ns1` the value was -3.61% (inactive); for `CS(=O)(=O)/N=C(\N)c1ccncc1`, -6.47% (inactive).
For `CNC(=S)NNC(=O)c1cc(C)on1` the value was -5.05% (inactive); for `O=C(Cc1cc(F)cc(F)c1)n1nccc1-c1cccs1`, -4.48% (inactive).
On to `COc1ccc(/C=N/N2CCC(=O)Nc3ccccc32)c(OC)c1`, for which the activation is -4.04% (inactive).
For `O=C1C=C(SCC(=O)c2ccccc2)SC(c2ccc(Cl)cc2)C1` (centres undefined) the value was 6.17% (inactive); for `FC(F)(F)c1cccc(NC(=S)NNc2nccc(C(F)(F)F)n2)c1`, -8.08% (inactive).
With `N#Cc1ccc(-c2csc(COc3ccccc3Cl)n2)cc1`, the activation was 34% (active).
Then `COC(=O)c1c(C(=O)OC)c2n(c1C)CCS2`, with -6.88% (inactive).
Take `Cc1cc(CNC(=O)c2cc(C)n(C)n2)no1`: the activation was 4.72% (inactive).
For `COc1ccc(C(=O)NNC(=O)c2c(OC)cc(C(F)(F)F)cc2C(F)(F)F)cc1` the value was -1.51% (inactive).
Then `NNC(=O)c1csc(COc2ccc(C3SCCS3)cc2)n1`, with -7.31% (inactive); and `Cc1onc(C(=O)NN)c1-c1csc(COc2ccccc2)n1`, with -4.77% (inactive); and `CCOC(=O)c1c(NS(=O)(=O)c2cccc3nsnc23)sc(C)c1C`, with -6.04% (inactive).
Then `N#Cc1nc(-c2ccccc2)c(-c2ccccc2)nc1C#N`, with 3.73% (inactive).
`Cc1nnsc1-c1nnc(SCC(=O)c2ccc3c(c2)OCO3)n1C1CC1`: the activation was -3.99% (inactive).
As to `O=C(N[C@@H](Cc1ccc(O)cc1)C(=O)O)OCc1ccccc1`, the activation was -5.07% (inactive).
Then `O=[N+]([O-])c1ccc(-c2ccc(I)cc2)cc1`, with -5.42% (inactive); and `c1ccc2c(c1)NC(C1Nc3ccccc3O1)O2` (centres undefined), with -4.99% (inactive).
For `CCOC(=O)Cc1nnc(-c2ccc(Cl)cc2)o1` the value was -7.97% (inactive); for `O=c1oc2c3ccccc3c3oc(=O)sc3c2s1`, 16.7% (active).
For `CN(C)c1ccc(/C=C(\C#N)S(C)(=O)=O)c(Cl)c1` the value was -4.37% (inactive); for `O=C(NC(=O)c1ccno1)Nc1ccccc1Cl`, -3.51% (inactive).
Regarding `c1ccc(CN2CCN(Cn3nnc4ccccc43)CC2)cc1`, the activation is -4.65% (inactive).
Then `CCOC(=O)CCC(=O)OC(C(=O)c1ccccc1)c1ccccc1` (centres undefined), with -6.88% (inactive); and `FC(F)(F)c1csc(N/N=C/c2ccccc2Cl)n1`, with -13.1% (inactive); and `Cc1cc(Cl)ccc1NC(=S)NNC(=S)Nc1ccc(F)cc1`, with -1.79% (inactive).
For `COc1ccc2c(c1)CCCC2=Nc1ccccc1C(F)(F)F` the value was -6.48% (inactive); for `CCN=C(NCC)Nc1ccc(Cl)cc1`, -7.95% (inactive); for `Cc1ccc(OC(=O)c2cccc([N+](=O)[O-])c2)c(Br)c1`, 1.69% (inactive).
For `N#Cc1sccc1Br` the value was -7.39% (inactive); for `CN1CCN(c2ccc(NC(=O)c3ccccc3)cc2)CC1`, -7.3% (inactive).
In the case of `CC(=O)/C(=C\N(C)C)c1ncccc1[N+](=O)[O-]`, the activation was -5.71% (inactive).
